From PubChem BioAssay (EPA / NIEHS)
The source made the active and inactive calls. How the source made its calls: active means hit-call score of the fitted dose curve at least 0.9, where 1 is the maximum; inconclusive means response in the unintended direction; inactive means score below 0.9.

Test: IUF_NPC2-5_cytotoxicity_120hr: Cytotoxicity Assessment at 120 hours in the Leibniz Research Institute for Environmental Medicine (IUF) Neural Progenitor Cell Migration and Differentiation Assay (NPC2-5) (AID 2284307);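 on AC50: LDH released into supernatant as membrane damage marker via resorufin fluorescence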
Experimental: IUF_NPC2-5 is a cell-based, multiplexed assay that uses hNPC, a human primary neural progenitor cells, with measurements taken at 72 or 120 hours after chemical dosing in a 96-well plate. Human neural progenitor cells (hNPC) are generated from human fetal brain cortex at gestational week (GW) 16-19. In the neural progenitor cell migration and differentiation assay (NPC2-5), hNPCs grown as spheres are plated on an extracellular matrix and migrate and differentiate out of the sphere core. The processes radial glia migration, neuronal and oligodendrocyte migration as well as neuronal differentiation, neuronal morphology and oligodendrocyte differentiation are studied using automated phase contrast imaging and automated fluorescence imaging in combination with high content image analysis. In parallel, the cell viability is assessed using an alamar blue viability assay and the cytotoxicity using a lactate dehydrogenase dependent membrane integrity assay.IUF_NPC2-5_cytotoxicity_120hr is one of 12 assay components measured from the IUF_NPC2-5 assay. It is designed to measure cytotoxicity at 120hr due to loss of membrane integrity. LDH measurements are performed from medium supernatants of each well and are based on the reduction of resazurin to resorufin measured as fluorescence signal (relative fluorescence unit) in a multiplate reader. Data from the IUF_NPC2-5_cytotoxicity_120hr component was analyzed at the endpoint IUF_NPC2-5_cytotoxicity_120hr in the positive analysis fitting direction relative to the dynamic range and baseline of activity. Using a type of viability reporter, gain-of-signal activity can be used to understand cytotoxicity effects.
Culture protocol: After the cell expansion period the cells are cultured for up to four weeks in which they are passaged every week as described in 3.6. Between one to three days after passaging spheres at a size of 0.3 mm are picked for the test method. For the assessment of neural progenitor cell migration and differentiation, the spheres are plated on poly-D-lysine/laminin coated 96-well flat bottom plates in differentiation medium (N2) to initiate migration and differentiation. Thereby one 0.3 mm big sphere is plated in the middle of a well. The differentiation medium consists of DMEM and Ham's F12 at a ratio of 3 to 1 supplemented with 1% N2 and 1% penicillin and streptomycin. Within 5 days NPCs radially migrate out of the sphere core and differentiate into radial glia cells (nestin positive), neurons (TUBB3 positive), oligodendrocytes (O4 positive) and astrocytes (GFAP positive). Cultivation during the test method is performed at 37C and 5% CO2 at a ph of 7.2-7.6.Exposure: 0.3 mm big hNPC are plated in the already prepared test conditions. Exposure starts at day 0 of differentiation and is continued over five days of differentiation until the experiment is terminated. Cells are fed with fresh medium at day 3 of differentiation. Therefore, half of the test condition solution (e.g. solvent control or compound dilution) is replaced by freshly prepared test condition solution.Test Method: Migration distance and cytotoxicity is determined after 72 hours based on brightfield images of each well. The assay is terminated by the assessment of cell viability and cytotoxicity as well as cell fixation after 120 h. Immunocytochemistry is performed for Hoechst positive nuclei, TUBB3 positive neurons and O4 positive oligodendrocytes. On the ICC images, migration after 120 hours, neuronal and oligodendrocyte number, neuronal morphology and neuron/oligodendrocyte specific migration is assessed. immunocytochemical staining (ICC) generates an image for each sphere. The plates are scanned using an automated high content imaging device and all nuclei and their positions are determined automatically based on their intensity and size. Images are imported to the Omnisphero software to run the image analysis that measures the following endpoints. […]
With `CC(C)(C)C(=O)C(Oc1ccc(Cl)cc1)n1cncn1` (stereo unspecified) the outcome was “inactive”.
For `CC1(C)C(C=C(Cl)Cl)C1C(=O)OC(C#N)c1cccc(Oc2ccccc2)c1` (stereo unspecified), the outcome was “inactive”.
In the case of `C=C(C)CN(CC)c1c([N+](=O)[O-])cc(C(F)(F)F)cc1[N+](=O)[O-]`, the outcome is reported as “inactive”.
In the case of `CCNC(=O)NC(=O)C(C#N)=NOC`, the outcome is reported as “inactive”.
For `CS(=O)(=O)c1ccc(C(=O)C2C(=O)CCCC2=O)c([N+](=O)[O-])c1`, the outcome was “inactive”.
With `Cc1c(COC(=O)[C@@H]2[C@H](/C=C(\Cl)C(F)(F)F)C2(C)C)cccc1-c1ccccc1` the outcome was “inactive”.
For `CNC(=O)Oc1cccc2ccccc12`, the outcome was “inactive”.
For `N#CN=C1SCCN1Cc1ccc(Cl)nc1`, the outcome was “inactive”.
With `CCOP(=O)(OCC)Oc1nc(Cl)c(Cl)cc1Cl` the AC50 was 169 nM (active).
With `COP(=S)(OC)SCn1nnc2ccccc2c1=O` the outcome was “inactive”.
In the case of `CN/C(=N\[N+](=O)[O-])NCc1cnc(Cl)s1`, the outcome is reported as “inactive”.
For `CCSC(=O)N1CCCCCC1`, the outcome was “inactive”.
In the case of `O=C(Nc1ccccc1-c1ccc(Cl)cc1)c1cccnc1Cl`, the outcome is reported as “inactive”.
For `COC(=O)N(C(=O)N1CO[C@@]2(C(=O)OC)Cc3cc(Cl)ccc3C2=N1)c1ccc(OC(F)(F)F)cc1`, the outcome was “inactive”.
With `CS(=O)(=O)c1cc(C(F)(F)F)ccc1C(=O)c1cnoc1C1CC1` the outcome was “inactive”.
With `CO/N=C(/C1=NOCCO1)c1ccccc1Oc1ncnc(Oc2ccccc2Cl)c1F` the outcome was “inactive”.
